# Tau ThT inhib: blocks human tau fibril formation measured by thioflavin T. 2.1% of 270,000 active. AID 1460. Potency, µM (series often up to 57.4 µM), hits mostly inhibitors. recombinant tau K18 P301L, heparin-induced fibrillization, ThT fluorescence. P10636; further: nearly all actives have a fitted effect of over 55% in size
# Target sequence (P10636 561-689 P618L limits assumed): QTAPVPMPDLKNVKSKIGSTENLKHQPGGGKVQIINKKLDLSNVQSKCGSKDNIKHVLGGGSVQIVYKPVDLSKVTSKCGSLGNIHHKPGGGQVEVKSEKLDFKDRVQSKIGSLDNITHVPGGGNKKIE
#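 Tau K18 P301L fragment (15 uM unlabeled plus 0.24 uM Alexa 594-labeled) in 100 mM sodium acetate pH 7 with compound, fibrillization induced by 20 uM heparin for 6 hr at 37 C. Thioflavin T (30 uM) added, fluorescence read after 1 hr (ex 450, em 510 nm).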
# Tau fibril FP: blocks human tau fibril formation measured by polarization; P10636; K18 P301L tau heparin fibrillization, Alexa594 FP, 6 h; Potency, µM (highest dose often 57.7 µM), usual class: inhibitors; 0.39% of 280,000 active; AID 1468; further: nearly all actives have a fitted effect of over 55% in size
#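 Recombinant K18 P301L […], labeled with Alexa 594 at 0.24 uM over 15 uM unlabeled; heparin inducer 20 uM final; 37 C, 6 hr; FP endpoint.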
# Tau fluor cs: counter-screen for tau fibril formation inhibitors. Potency, µM (doses to about 57.7 µM). AID 1463. tau K18 P301L Alexa594 fluorescence, heparin fibrillization. 0.93% of 280,000 active; further: nearly all actives have a fitted effect of over 55% in size
#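 Human tau K18 P301L (15 uM unlabeled, 0.24 uM Alexa 594-labeled) in 100 mM sodium acetate pH 7 with 20 uM heparin, 6 hr at 37 C. ThT 30 uM added, 1 hr ambient; Alexa 594 FP and total fluorescence read at 555/632 nm.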
# Sfp PPTase inh: inhibitors of Bacillus subtilis Sfp phosphopantetheinyl transferase. Q9F4F7. Biochemical Sfp PPTase activity, qHTS. Potency, µM, usual class: inhibitors. 3.5% of 310,000 active. AID 1490;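 further: the enzyme is Sfp with the accession as filed and its product quenches rhodamine fluorescence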
#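 Buffer: 50 mM Hepes-Na pH 7.6, 10 mM MgCl2, 0.01% Nonidet P-40, 0.01% BSA. Enzyme 15 nM, pre-exposed to compound 15 min; substrates then added and fluorescence change tracked over 30 min.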
# Coupling enz: inhibits coupling enzyme system, counter-screen for aldolase hits | 0.67% of 290,000 active | coupling enzyme system counterscreen, AmpLite Red fluorescence | activity change, negative = inhibition, % at 58.2 µM, hits read low; in the data active means activity change below about -30%
#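 Counterscreen of the coupled detection system alone, without aldolase: glyceraldehyde-3-phosphate coupling enzymes plus AmpLite Red readout. Compounds at 57.5 uM final, 10 min RT preincubation, 20 min RT reaction, fluorescence 525/598 nm.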
# KDM4E inh: JMJD2E (human) inhibition. JMJD2E catalytic domain, FDH-coupled NADH fluorescence (FDH is formaldehyde dehydrogenase). Potency, µM (highest dose often 57.1 µM), usual class: inhibitors. 1.6% of 230,000 active; active means well fitted inhibition curve with a large enough effect, not every such curve was filed as active; inconclusive means small, poorly fitted or top-dose-only effect, or another doubt; inactive means no such curve, though single readings can be large or run the other way; further: nearly all actives have a fitted effect of over 50% in size
# Target sequence (B2RXH2 1-337 limits assumed): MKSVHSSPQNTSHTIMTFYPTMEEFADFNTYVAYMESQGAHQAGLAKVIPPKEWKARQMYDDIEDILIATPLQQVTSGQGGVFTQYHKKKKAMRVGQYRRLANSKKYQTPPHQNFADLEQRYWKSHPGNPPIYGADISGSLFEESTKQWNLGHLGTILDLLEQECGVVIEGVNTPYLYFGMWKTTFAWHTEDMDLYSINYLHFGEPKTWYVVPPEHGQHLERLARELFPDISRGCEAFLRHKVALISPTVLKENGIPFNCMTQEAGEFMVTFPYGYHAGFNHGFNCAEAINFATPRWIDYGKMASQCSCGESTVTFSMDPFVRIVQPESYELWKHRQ
# A number is an active result; . = inactive; ? = inconclusive; / = no result given; ! = not confirmed by another sample; [ ] = remark or other dose. The list is not random: actives were taken first. Their share in the collection is about 5.3%. Unless noted, the call rests on the fitted dose curve; in most records, active means well fitted curve in the direction sought with a large enough effect; inconclusive means small, poorly fitted or top-dose-only effect, or another doubt; inactive means no such curve, though single readings can be large; an effect the other way counts as inactive or inconclusive.
SMILES,Tau ThT inhib,Tau fibril FP,Tau fluor cs,Sfp PPTase inh,Coupling enz,KDM4E inh
NCC1OC(n2cnc3c(=O)[nH]c(N)nc32)C(O)C1O (centres undefined),.,.,.,.,.,?
Cc1ccc(N2C(N)=C(C#N)C(c3cccs3)C3=C2CC(C)(C)CC3=O)cc1 (centres undefined),25µM,.,.,.,.,?
COc1ccc(NS(=O)(=O)c2ccc(N3CCCC3)c(NC(=S)Nc3ccc(SC(F)F)cc3)c2)cc1,?,.,?,18µM,.,.
CCOC(=O)C1=C(C)N=c2s/c(=C/c3cccc([N+](=O)[O-])c3O)c(=O)n2C1c1ccccc1 (centres undefined),/,/,/,50.1µM,.,/
CCNc1ncc2nc(-c3cccs3)c(=O)n(Cc3cccs3)c2n1,/,/,/,.,.,/
NS(=O)(=O)c1ccc2c(c1)C(=NO)c1cc(S(N)(=O)=O)ccc1-2,/,/,/,.,.,/
Cc1ccc(C(C)C)c(OCC(=O)NCC2(N3CCOCC3)CCCCC2)c1,?,.,.,/,/,/
CCOc1ccc(NC(=O)Cn2c(=O)n(CCC(=O)NCCc3ccccc3)c(=O)c3ccccc32)cc1,.,.,.,/,/,/
Cc1cccc[n+]1C1C(c2ccc([N+](=O)[O-])cc2)C(C#N)=C(C(=C=[N-])C#N)NC1(O)C1CC1 (centres undefined),?,.,.,.,.,13µM
COc1ccc(NC(C)=O)cc1NC(C)c1nc2sc(C)c(C)c2c(=O)[nH]1 (centres undefined),?,.,.,?,.,.
COc1cc(/C=N/NC(=S)NCCN2CCOCC2)cc(OC)c1O,.,.,.,22µM,.,.
S=c1[nH]cc(-c2ccccc2)n1-c1ccccc1,.,.,.,45µM,.,.
CN1/C(=C\C(=S)NC(=O)c2cccc(Br)c2)C(C)(C)c2ccccc21,7.1µM,.,.,?,.,.
Cc1ccc(C(=O)N/C(=C\c2ccc(-c3ccccc3[N+](=O)[O-])o2)C(=O)NCCN(C)C)cc1,/,/,/,39.8µM,-42.3,/
C(=N\Nc1nc(-c2ccccc2)cs1)/c1cccnc1,16µM,.,16µM[quencher],56µM,.,.
COc1ccc(C(=O)CN2CCN(c3ccc(F)cc3)CC2)cc1OC,?,.,.,.,.,.
CC(C)(C)c1ccc(S(=O)(=O)N(CCCN2CCOCC2)Cc2cccs2)cc1,.,.,.,2.2µM,.,.
C/C(=C\c1ccc(C)o1)C(=O)c1c(C)cc(C)[nH]c1=O,.,.,.,31.6µM,.,.
CCOC(=O)c1ccccc1NC(=O)CN(c1ccccc1OC)S(=O)(=O)c1ccc(C)cc1,.,?,.,/,/,/
O=[N+]([O-])c1cccc(C2Nc3cccc4cccc(c34)N2)c1,?,.,?,44.7µM,.,?
CCCCCC(=O)/C=C/C=C\C/C=C\C/C=C\CCCC(=O)O,.,.,.,.,.,.
CN(C)c1ccc(C(=O)/C=C/c2ccc(Br)cc2)cc1,?,.,.,.,.,.
CC(=O)Nc1ccc(SCCN2CCN(CC(C)C)CCC2=O)cc1,/,/,/,45µM,.,/
COc1cccc(OC)c1C(=O)NC(=S)NNC(=O)[C@H]1C[C@@H]1c1ccccc1,.,.,.,.,.,?
Cc1cc(Nc2ccccc2F)n2nc(-c3ccccc3)nc2n1,.,.,.,/,/,/
SMILES,Tau ThT inhib,Tau fibril FP,Tau fluor cs,Sfp PPTase inh,Coupling enz,KDM4E inh
CSc1ccccc1OCc1cc(C(=O)N(C)Cc2ccc(C)o2)no1,/,/,/,20µM,.,/
O=C(NCc1ccccn1)Nc1ccc2c(c1)OCO2,.,.,.,79µM,.,.
O=C(c1ccc2c(c1)N(Cc1cccc(Cl)c1)C(=O)c1ccccc1S2=O)N1CCN(c2cccc(C(F)(F)F)c2)CC1 (centres undefined),.,.,.,/,/,/
CC(C)C1Oc2ccccc2N(CC(=O)N(Cc2ccncc2)Cc2ccco2)C1=O (centres undefined),.,.,.,45µM,.,.
Cc1cnc(CNc2ncncc2-c2ccccc2C(F)(F)F)cn1,.,.,.,71µM,.,?
c1ccc(Cn2nnnc2C(c2ccncc2)N2CCOCC2)cc1 (centres undefined),.,.,.,.,.,.
N#Cc1ccc(CSc2nnc(NC(=O)c3ccc4ncsc4c3)s2)cc1,.,.,.,45µM,.,?
COc1ccc(NS(=O)(=O)c2cccc(C(=O)N/N=C(\C)c3ccc(-n4ccnc4)cc3)c2)cc1,.,.,.,.,-46,?
CCN(CC)c1ccc(/C=c2/sc3nnc(-c4ccccc4C)n3c2=O)cc1,?,.,.,.,.,.
